High-throughput results as filed in PubChem BioAssay.
A selection: hits, their analogues and other compounds. The true share with any hit is near 3.6%.
Pf apPOL inh – Pf-apPOL DNA polymerase inhibition. Recombinant Pf-apPOL, molecular beacon fluorescence, 1.5 h. inhibition, % at 10 µM. 210,000 tested, 0.25% active. AID 1794808
mHTT-CaM PPI inh – disrupts binding of mutant huntingtin to calmodulin | P42858 | AlphaScreen His-mHTT/GST-CaM binding, luminescence | inhibition, % at 15 µM | 190,000 tested, 3.6% active
Of the large screens only hits and unclear results are named; the others gave an inactive call; ! = a repeat was not active. Rule as the data show it: active = inhibition above about 50%; inactive = the rest.

Cc1cc2c(c(=O)[nH]1)C(=O)O/C2=C/c1cn[nH]c1-c1cccs1	mHTT-CaM PPI inh 64 (no result: Pf apPOL inh)
O=S(=O)(NC1CCN(Cc2ccccc2)CC1)c1ccc2nc(-c3ccccc3)[nH]c2c1	mHTT-CaM PPI inh 87
CCc1ccc(C2(O)CC(C(F)(F)F)=NN2C(=O)c2cccc(Br)c2)cc1 (configuration not stated)	none
COc1ccc(Br)cc1S(=O)(=O)n1cnc2ccccc21	none
CC(C)CN1CCC(C(=O)N2CCCC2)CC1	Pf apPOL inh 88
COc1cc(C)c(S(=O)(=O)n2nnc3ccccc32)cc1C	none
CCc1ccc(S(=O)(=O)N2CCC(CN3CCCCCC3)CC2)cc1	mHTT-CaM PPI inh 99.7
Cn1cccc1CN1CCC(c2nc(-c3ccccc3)no2)C1 (configuration not stated)	mHTT-CaM PPI inh 50.2
CC(C)C(=O)N1CCCC(c2ccnc(Nc3cccc(F)c3)n2)C1 (configuration not stated)	none
CC1CCN(CCCNc2ccc(-c3nc(-c4ccc(F)cc4)no3)cn2)CC1	none
CCOc1ccc(CC(=O)NCCn2ncccc2=O)cc1	none
N#CC1=C(N)Oc2n[nH]c(C(F)(F)F)c2C1c1ccc(Br)cc1 (configuration not stated)	none
Cc1cccc2sc(NC(=O)CCCN3C(=O)c4cccnc4C3=O)nc12	none
COc1ccc(S(=O)(=O)NCc2ccc3c(c2)OCO3)cc1OC	none
Nc1ccc(S(=O)(=O)Nc2cccc3cccnc23)cc1	mHTT-CaM PPI inh 57
CCc1ccc(C2CC(c3ccccc3Cl)Nc3nc(N)nn32)cc1 (configuration not stated)	mHTT-CaM PPI inh 52.2
Cc1ccccc1N(C)C(=O)c1ccc2c(c1)N(S(C)(=O)=O)CC2	none
O=C(Nc1ccc(NC(=O)c2cccc(Br)c2)cc1)c1ccccc1	none
Nc1ccc(-c2ccc(S(=O)(=O)c3ccc(-c4ccc(N)cc4)cc3)cc2)cc1	mHTT-CaM PPI inh 62.4
Cc1cc(-c2nnc(NC(=O)NCc3cccs3)o2)c(C)o1	none
Cc1c(C=O)c2ccccc2n1CC(=O)NCC1CCCO1 (configuration not stated)	none
CCC1CN(C(=O)NCCC(C)C)c2ccccc2O1 (configuration not stated)	none
CSc1nnc(-c2ccc(NC(=O)c3ccccc3Cl)cc2)n1C	none
Cc1ccn2cc(C(=O)NCCN(C)C)nc2c1	none
CSc1ccc(N2CC(c3nnc(NC(=O)c4cccs4)o3)CC2=O)cc1 (configuration not stated)	mHTT-CaM PPI inh 64
CC(C)C[C@@H](COCc1cccc(Cl)c1)N1CCN(C(=O)c2cccc(C(F)(F)F)c2)CCC1=O	mHTT-CaM PPI inh 87!
CCN1CCN(C(=O)CCC2CCCN(C(=O)Nc3cccc(F)c3)C2)CC1 (configuration not stated)	none
CC(C)(C)n1nc2c(c1NC(=O)C(=O)NCc1c(F)cccc1F)CSC2	mHTT-CaM PPI inh 60
COc1cc(-c2ccc(/C=C(\C#N)c3nc4ccc(C)cc4[nH]3)o2)c(OC)cc1Cl	none
CCCN1CCN(CCCNC(=O)c2noc3c2CCCCC3)CC1	none
COc1ccc(C)cc1NC(=O)C(NS(=O)(=O)c1cccs1)C(C)C (configuration not stated)	none
Cc1[nH]c2ccccc2c1SCCNC(=O)COc1ccc(Cl)cc1	mHTT-CaM PPI inh 84.0
COc1ccc(CCC(=O)Nc2ccc3ncnc(N4CCCCC4)c3c2)cc1	none
Cc1ccc(NC(=O)C2(c3ccccc3)CCOCC2)cc1	none
Nc1nc(CSc2ncccn2)nc(Nc2ccccc2)n1	none
Cc1cccc(S(=O)(=O)N2CC3CN(C(=O)c4cccc(F)c4)CC(C2)O3)c1	none
COc1cc(C(O)CO)ccc1O (configuration not stated)	none (no result: mHTT-CaM PPI inh)
CCCN(CCC)c1c([N+](=O)[O-])cc([N+](=O)[O-])c2cccnc12	mHTT-CaM PPI inh 80
CCn1cc2c3c(cccc31)CN(C(=O)Nc1ccc(OC)cc1OC)CC2	none
O=c1cc(-c2cc(Cl)cc3c2OCOC3)oc2ccc(Cl)cc12	none
O=S(=O)(c1ccccc1)N1CCC(n2c(-c3ccoc3)nc3cccnc32)C1 (configuration not stated)	none
CC(C)(C)C(=O)N1CCN(Cc2ccc3c(c2)OCO3)CC1	none (no result: mHTT-CaM PPI inh)
CC(=O)Nc1ccc(N2C(=O)CC(NCCc3ccccn3)C2=O)cc1 (configuration not stated)	mHTT-CaM PPI inh 54.0
O=[N+]([O-])c1cccc(S(=O)(=O)Nc2ccccc2O)c1	none
Cc1nnsc1C(=O)N1CCC(CNC(=O)c2ccccc2C(F)(F)F)CC1	none
COc1ccc(C2Nc3c(OC)cccc3C3C=CCC32)cc1[N+](=O)[O-] (configuration not stated)	mHTT-CaM PPI inh 66.0
CC(C)CNC(=O)c1cnc(-c2ccc(F)cc2)nc1N1CCCC1	none
COc1ccccc1NC(=O)CN1CCC2(CC1)N=C(c1cccc(Cl)c1)C(=O)N2	mHTT-CaM PPI inh 97
O=[N+]([O-])C(=C1SCCCS1)C(=C(Cl)Cl)N1CCOCC1	none
CCS(=O)(=O)N1N=C(c2cccs2)CC1c1ccc2nccnc2c1 (configuration not stated)	none
CCC/C=C/c1ccc(CN2C(C)C(=O)N(Cc3cn(Cc4ccco4)nn3)CCS2(=O)=O)cc1 (configuration not stated)	none
COc1ccc(CN2CCc3nc(N4CCN(c5ncccn5)CC4)ncc3C2)c(OC)c1	mHTT-CaM PPI inh 100
CCn1cc2c3c(cccc31)CN(C(=O)Nc1ccccc1OC)CC2	none
COc1ccc(-c2c(Cc3ccccc3)[nH]n3c(=O)cc(-c4ccc([N+](=O)[O-])cc4)nc23)cc1	none
CC1=C(C#N)C(=O)N(CC(C)O)C(=O)/C1=C\c1ccc(-c2cccc(Cl)c2C)o1 (configuration not stated)	mHTT-CaM PPI inh 75
CC(C)(C)c1cc(-c2csc(CC#N)n2)cc(C(C)(C)C)c1O	none (no result: mHTT-CaM PPI inh)
CCOc1ccc(N=C2NC(=O)/C(=C\c3ccc(OC)c(OC)c3)S2)cc1	none
COc1ccc(-c2cc(NCC(C)C)n3ncnc3n2)cc1	none
CCCCOc1cccc(C(=O)Nc2ccc([N+](=O)[O-])cc2OC)c1	none
Cc1ccc2c(c1Br)C1(C(=O)N2)C(C#N)=C(N)OC2=C1C(=O)CC(C)(C)C2 (configuration not stated)	none
CCc1ccc(NC(=O)C2CC(=O)N(CCc3c[nH]c4ccc(F)cc34)C2)cc1 (configuration not stated)	mHTT-CaM PPI inh 57
CC1(C)Cc2c(sc3nc4n(-c5ccccc5)c(-c5ccccc5)nn4c(=O)c23)CO1	none
CCN1CCN(C(=O)c2cnn(-c3ccc(Cl)c(Cl)c3)c2C(C)C)CC1	none
COc1ccccc1NC(=O)Nc1cccc2cccnc12	none
Fc1ccc(NCc2ccc3c(c2)OCO3)cc1F	none
O=C(Cc1n[nH]c(=O)[nH]c1=O)N/N=C/c1cc(=O)[nH]c(=O)[nH]1	none (no result: Pf apPOL inh)
Cn1ncc(N2CCCC(C(=O)NCCCN3CCCC3=O)C2)cc1=O (configuration not stated)	mHTT-CaM PPI inh 100.3
CCCCn1c(=N)c(C#N)cc2c(=O)n3cc(C)ccc3nc21	none
O=C(CCC1CCCN(C(=O)Nc2ccccc2)C1)NCc1cccc(C(F)(F)F)c1 (configuration not stated)	none
CCOc1cc(/C=C(\C#N)c2nc3ccc(C)cc3[nH]2)cc(I)c1O	mHTT-CaM PPI inh 80
